According to PMC7826789 (International Journal of Molecular Sciences, 2021):

System: TBK1
Conditions: Compound Concentration (nM):1000
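Further: KINOMEscan scanMAX binding as percent activity remaining versus control; lower means stronger binding.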

| Structure (SMILES) | Percent Control |
| --- | --- |
| Cl.O=C(Nc1ccc(Oc2ccc3[nH]c(NC(=O)c4ccco4)nc3c2)cc1)Nc1cc(C(F)(F)F)ccc1F [GW683134A] | 100% |
| CN(C)CCNC(=O)Nc1ccc(N(C)c2ccnc(Nc3ccc(CS(C)(=O)=O)cc3)n2)cc1.Cl [GW830900A] | 98% |
| CCn1c(-c2nonc2N)nc2c(C#CC(C)(C)O)nc(OCCNC)cc21.Cl [GSK949675] | 95% |
| NS(=O)(=O)c1ccc(N/N=C2\C(=O)Nc3ccc(C(=O)NCc4ccncc4)cc32)cc1 [GW300657X] | 33% |
| Cl.O=S1CCN(Cc2ccc(-c3ccc4ncnc(Nc5ccc(OCc6ccccc6)c(F)c5)c4c3)o2)CC1 [GW576924A] | 100% |
| Cl.O=C(O[C@H]1CN[C@H](C#Cc2cc3ncnc(Nc4ccc5c(cnn5Cc5ccccc5)c4)c3s2)C1)N1CCOCC1 [GSK200398A] | 100% |

System: TEC
Conditions: Compound Concentration (nM):1000

| Structure (SMILES) | Percent Control |
| --- | --- |
| CN1CCN(C(=O)c2ccc(NC(=O)Nc3ccc(N(C)c4ccnc(Nc5ccc(CS(C)(=O)=O)cc5)n4)cc3)cc2)CC1.Cl [GW830263A] | 100% |
| COc1cc2ncnc(Nc3ccc4c(cnn4Cc4ccccc4)c3)c2cc1OC.Cl [GW282449A] | 83% |
| CC1=C(C(=O)Nc2ccc3[nH]ncc3c2)C(c2ccc3ccccc3c2)CC(=O)N1 (stereo not shown) [GSK270822A] | 90% |
| O=C(Nc1n[nH]c2nc(-c3ccc(O)cc3)c(Br)cc12)C1CC1 [SB-725317] | 100% |
| CCS(=O)(=O)c1ccc(OC)c(Nc2ncc(-c3cccc(F)c3)o2)c1 [GW621970X] | 100% |
| COc1ccc2cc(-c3c(-c4ccncc4)nc(-c4ccc(S(C)(=O)=O)cc4C)n3C)ccc2c1 [SB-633825] | 66% |
| COc1ccccc1-c1cc(/C=C2\C(=O)Nc3ncc(Br)cc32)cc(Br)c1O [GW442130X] | 100% |
| CN(C)c1cc2c(Nc3ccc4c(cnn4Cc4ccccc4)c3)ncnc2cn1 [GW282974X] | 84% |
| COc1ccc2[nH]c3c4[nH]c5ccc(OC)cc5c4c4c(c3c2c1)C(=O)NC4=O [GW296115X] | 88% |
| COc1cccc(-n2ncc3c(N/N=C/c4ccncc4)ncnc32)c1 [GW784752X] | 100% |
| CC1=C(C(=O)Nc2ccc3[nH]ncc3c2)C(c2ccc(Cl)c(Cl)c2)CC(=O)N1 (stereo not shown) [GSK299115A] | 92% |
| COc1ccc(COc2ccc(Cc3cnc(N)nc3N)cc2OC)cc1 [GW632580X] | 100% |
| NS(=O)(=O)c1ccc(N/N=C2\C(=O)Nc3ccc(Cl)cc32)cc1 [GW280670X] | 100% |
| COc1cccc(-c2c[nH]c3c(N/N=C/c4ccncc4)ncnc23)c1 [GW814408X] | 90% |
| COC(=O)Nc1nc2ccc(Oc3ccc(NC(=O)Nc4cc(C(F)(F)F)ccc4F)cc3)cc2s1.Cl [GW693917A] | 78% |
| COc1ccc2c(-c3ccnc(Nc4cccc(OC(F)(F)F)c4)n3)cnn2n1 [GW810372X] | 100% |
| NS(=O)(=O)c1ccc(N/N=C2\C(=O)Nc3ccc(-c4cnco4)cc32)cc1 [GW276655] | 100% |
| Cl.c1ccc(Cc2nc3ccc(Nc4ncnc5ccccc45)cc3[nH]2)cc1 [GR269666A] | 100% |
| C/C(Nc1ccc(S(N)(=O)=O)cc1)=C1/C(=O)Nc2ccccc21 [GW335962X] | 100% |
| COc1cc(N2CCN(C(C)C)CC2)ccc1Nc1nc(Nc2ccc(F)cc2C(=O)NC[C@@H](O)CO)c2cc[nH]c2n1 [GSK1392956A] | 100% |

| Structure (SMILES) | Percent Control |
| --- | --- |
| Nc1ncnc2occ(-c3ccc(NC(=O)Nc4cc(C(F)(F)F)ccc4F)cc3)c12 [GW770249X] | 100% |
| CC(C)COC(=O)c1ccc2c(c1)/C(=C/Nc1ccc(S(N)(=O)=O)cc1)C(=O)N2 [GW416981X] | 100% |
| Cl.O=C(Nc1ccc(Oc2ccc3[nH]c(NC(=O)c4ccccc4)nc3c2)cc1)Nc1cc(C(F)(F)F)ccc1F [GW709042A] | 100% |
| CCc1ccc(Oc2nccc(-c3c(-c4ccc(F)cc4)ncn3C3CCNCC3)n2)cc1 [SB-242719] | 100% |
| COc1cc(C)c(N(C)C(=O)CN(C)C)cc1Nc1nc(Nc2cccc(F)c2C(N)=O)c2cc[nH]c2n1 [GSK2219385] | 100% |
| NS(=O)(=O)c1ccc(Nc2ncc(-c3ccccc3)o2)cc1 [GW572399X] | 99% |
| CCS(=O)(=O)c1ccc(OC)c(Nc2ncc(-c3cccc(OC)c3)o2)c1 [GW580509X] | 100% |
| C[C@@H](Oc1cc(-n2cnc3ccc(OC4CCN(C)CC4)cc32)sc1C(N)=O)c1ccccc1Cl [GSK579289A] | 99% |
| COc1cc2ncn(-c3cc(O[C@H](C)c4ccccc4Cl)c(C(N)=O)s3)c2cc1OC [GSK237701A] | 100% |
| O=C1Nc2ccc(C(=O)c3ccco3)cc2C1=Cc1cc(Cl)c(O)c(Cl)c1 [GW406108X] | 100% |
| Cc1cc(O)cc(C)c1/C=C/c1cncc(C(N)=O)c1 [GW435821X] | 100% |
| COc1cc(/C=N/Nc2ncnc3[nH]ncc23)ccc1O [GW578748X] | 100% |
| COc1cc(C=NNc2ncnc3c2cnn3-c2ccccc2)ccc1O [GW513184X] | 90% |
| NS(=O)(=O)c1ccc(N/N=C2\C(=O)Nc3ccc(C(=O)NCCc4c[nH]cn4)cc32)cc1 [GW300660X] | 100% |
| Cl.O=C(Nc1ccc(Oc2ccc3[nH]c(NC(=O)c4ccco4)nc3c2)cc1)Nc1cc(C(F)(F)F)ccc1F [GW683134A] | 100% |
| CN(C)CCNC(=O)Nc1ccc(N(C)c2ccnc(Nc3ccc(CS(C)(=O)=O)cc3)n2)cc1.Cl [GW830900A] | 82% |
| CCn1c(-c2nonc2N)nc2c(C#CC(C)(C)O)nc(OCCNC)cc21.Cl [GSK949675] | 100% |
| NS(=O)(=O)c1ccc(N/N=C2\C(=O)Nc3ccc(C(=O)NCc4ccncc4)cc32)cc1 [GW300657X] | 100% |
| Cl.O=S1CCN(Cc2ccc(-c3ccc4ncnc(Nc5ccc(OCc6ccccc6)c(F)c5)c4c3)o2)CC1 [GW576924A] | 100% |
| Cl.O=C(O[C@H]1CN[C@H](C#Cc2cc3ncnc(Nc4ccc5c(cnn5Cc5ccccc5)c4)c3s2)C1)N1CCOCC1 [GSK200398A] | 100% |
